Results: the supplement of paper PMC10849652
About 7,900 targets were measured; listed, in parts, are those with a hit and a random draw of the rest. About 0.6% of all pairs of compound and target were hits.

Assays:
Test in all cases: log2 fold change, soluble protein after heating vs DMSO (PISA); higher = thermal stabilisation; K562 cells, 10 uM, 30 min; active = over 0.2 and 3.5 SD of the protein, either way, in both replicates (recomputed)
IRAK-1-4 Inhibitor I = compound: C1COCCN1CCN2C3=CC=CC=C3N=C2NC(=O)C4=CC(=CC=C4)[N+](=O)[O-] [IRAK-1-4 Inhibitor I]
Procedure, shortened: (§1)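 Aliquots of K562 cells (2×10^6 cells/mL) treated with 10 μM compound for 30 min were heated for 3 min over 48°C-58°C. After pooling and extraction in PBS with 0.5% NP-40 at 4°C, soluble protein from a 21,000xg, 90 min spin was quantified by TMTpro 16plex LC-MS/MS with channel sums equalised. Thermal stability is expressed against control samples, from duplicates, as a log2 fold change.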

ibrutinib = compound: C=CC(=O)N1CCC[C@@H](n2nc(-c3ccc(Oc4ccccc4)cc3)c3c(N)ncnc32)C1 [ibrutinib]
Procedure, shortened: as §1

[1] = compound: CC(=O)c1cnc2ccc(-c3cc(Cl)c(O)c(Cl)c3)nc2c1N[C@H]1CC[C@H](CN(C)C)CC1
Procedure, shortened: as §1

ralimetinib = compound: CC(C)(C)Cn1c(N)nc2ccc(-c3[nH]c(C(C)(C)C)nc3-c3ccc(F)cc3)nc21 [ralimetinib]
Procedure, shortened: as §1

[2] = compound: CC(C)(O)CC(=O)NCCn1ccc2ncnc(Nc3ccc(Oc4cccc(C(F)(F)F)c4)c(Cl)c3)c21
Procedure, shortened: as §1

[3] = compound: CC(C)C1=C2N=C(C=C(N2N=C1)NCC3=CC=CC=C3)NCCCCCCN
Procedure, shortened: as §1

[4] = compound: CC(C)C[C@@H](C=O)NC(=O)[C@H](CC(C)C)NC(=O)[C@H](CC(C)C)NC(=O)OCc1ccccc1
Procedure, shortened: as §1

pinometostat = compound: CC(C)N(C[C@H]1O[C@@H](n2cnc3c(N)ncnc32)[C@H](O)[C@@H]1O)[C@H]1C[C@@H](CCc2nc3cc(C(C)(C)C)ccc3[nH]2)C1 [pinometostat]
Procedure, shortened: as §1

[5] = compound: CC1=C(C(CC(=O)N1)C2=CC=C(C=C2)C(F)(F)F)C(=O)NC3=C(C=C4C(=C3)C=NN4)F
Procedure, shortened: as §1

[6] = compound: CC1=C(C2=C(C=C1)C(=O)C3=CC=CC=C3N2CCCN)C
Procedure, shortened: as §1

[7] = compound: CC1=C(C=C(C=C1)NC(=O)C2=CC(=CC=C2)C(C)(C)C#N)NC3=CC4=C(C=C3)N=CN(C4=O)C
Procedure, shortened: as §1

[8] = compound: CC1=C(C=C(C=C1)NC(=O)C2=CC(=CC=C2)N(C)C)NC(=O)C3=CC=C(C=C3)O
Procedure, shortened: as §1

[9] = compound: CC1=CC=C(C=C1)SC2=C3C=C(SC3=CN=C2)C(=O)N
Procedure, shortened: as §1

[10] = compound: CC1=NC(=CC=C1)C2=C(N=C(N2)C(C)(C)C)C3=CC4=NC=CN=C4C=C3
Procedure, shortened: as §1

Nexturastat A = compound: CCCCN(Cc1ccc(C(=O)NO)cc1)C(=O)Nc1ccccc1 [Nexturastat A]
Procedure, shortened: as §1

vemurafenib = compound: CCCS(=O)(=O)Nc1ccc(F)c(C(=O)c2c[nH]c3ncc(-c4ccc(Cl)cc4)cc23)c1F [vemurafenib]
Procedure, shortened: as §1

[11] = compound: CCCS(=O)(=O)Nc1ccc(F)c(C(=O)c2c[nH]c3ncc(Cl)cc23)c1F
Procedure, shortened: as §1

[12] = compound: CCCc1cc(C)[nH]c(=O)c1CNC(=O)c1cc(-c2ccnc(N3CCN(C)CC3)c2)cc2c1cnn2C(C)C
Procedure, shortened: as §1

givinostat = compound: CCN(CC)Cc1ccc2cc(COC(=O)Nc3ccc(C(=O)NO)cc3)ccc2c1 [givinostat]
Procedure, shortened: as §1

barasertib = compound: CCN(CCCOc1ccc2c(Nc3cc(CC(=O)Nc4cccc(F)c4)[nH]n3)ncnc2c1)CCOP(=O)(O)O [barasertib]
Procedure, shortened: as §1

Measured: log2 fold change

GNB2 (UniProt P62879)
UniProt P62879, sequence (P62879 whole entry, looked up): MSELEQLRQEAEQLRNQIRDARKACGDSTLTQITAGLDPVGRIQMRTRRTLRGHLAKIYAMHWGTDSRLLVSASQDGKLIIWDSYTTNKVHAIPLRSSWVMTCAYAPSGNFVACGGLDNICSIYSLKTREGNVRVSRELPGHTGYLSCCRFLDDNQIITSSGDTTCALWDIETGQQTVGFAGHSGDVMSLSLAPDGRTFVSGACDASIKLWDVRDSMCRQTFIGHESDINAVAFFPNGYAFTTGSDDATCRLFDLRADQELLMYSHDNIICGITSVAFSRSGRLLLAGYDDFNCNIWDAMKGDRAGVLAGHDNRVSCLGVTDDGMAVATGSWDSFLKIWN
inactive: IRAK-1-4 Inhibitor I -0.021 | ibrutinib 0.003 | [1] -0.013 | ralimetinib 0.016 | [2] 0.013 | [3] 0.022 | [4] -0.025 | pinometostat 0.016 | [5] -0.034 | [6] 0.076 | [7] 0.11 | [8] 0.018 | [9] -0.053 | [10] -0.018 | Nexturastat A -0.023 | vemurafenib 0.044 | [11] 0.036 | [12] 0.012 | givinostat -0.019 | barasertib -0.042

GALNT11 (UniProt Q8NCW6)
inactive: IRAK-1-4 Inhibitor I -0.008 | ibrutinib -0.088 | [1] -0.022 | ralimetinib 0.065 | [2] 0.018 | [3] 0.015 | [4] 0.038 | pinometostat 0.045 | [5] 0.002 | [6] 0.039 | [7] 0.011 | [8] 0.049 | [9] -0.024 | [10] -0.041 | Nexturastat A -0.032 | vemurafenib 0.009 | [11] -0.035 | [12] -0.002 | givinostat 0.027 | barasertib 0.118

FMC1 (UniProt Q96HJ9)
UniProt Q96HJ9, sequence (Q96HJ9 whole entry, looked up): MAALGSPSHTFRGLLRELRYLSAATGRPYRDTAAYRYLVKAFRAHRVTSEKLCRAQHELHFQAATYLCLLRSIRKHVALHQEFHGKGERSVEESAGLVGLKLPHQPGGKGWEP
inactive: IRAK-1-4 Inhibitor I -0.06 | ibrutinib 0.008 | [1] 0.066 | ralimetinib -0.098 | [2] -0.006 | [3] 0.01 | [4] 0.125 | pinometostat 0.047 | [5] -0.041 | [6] 0.02 | [7] -0.036 | [8] -0.029 | [9] 0.027 | [10] 0.004 | Nexturastat A -0.038 | vemurafenib -0.065 | [11] 0.014 | [12] -0.074 | givinostat -0.051 | barasertib 0.022

HP1BP3 (UniProt Q5SSJ5)
UniProt Q5SSJ5, sequence (Q5SSJ5 whole entry, looked up): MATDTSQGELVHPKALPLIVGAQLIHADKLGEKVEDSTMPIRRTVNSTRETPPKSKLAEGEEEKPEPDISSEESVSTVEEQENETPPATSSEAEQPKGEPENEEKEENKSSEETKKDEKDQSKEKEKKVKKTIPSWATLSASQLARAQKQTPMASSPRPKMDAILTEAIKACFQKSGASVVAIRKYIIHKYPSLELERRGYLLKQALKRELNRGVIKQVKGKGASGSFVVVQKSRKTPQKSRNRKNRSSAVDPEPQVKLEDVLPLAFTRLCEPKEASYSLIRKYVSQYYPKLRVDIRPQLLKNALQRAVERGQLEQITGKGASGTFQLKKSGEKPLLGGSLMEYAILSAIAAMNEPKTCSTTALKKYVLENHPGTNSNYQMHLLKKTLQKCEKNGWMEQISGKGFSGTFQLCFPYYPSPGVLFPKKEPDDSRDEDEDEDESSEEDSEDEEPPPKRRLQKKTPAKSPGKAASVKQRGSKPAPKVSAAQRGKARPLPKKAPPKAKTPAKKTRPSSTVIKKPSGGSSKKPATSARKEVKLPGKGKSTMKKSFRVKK
active: [6] -0.387
inactive: IRAK-1-4 Inhibitor I -0.097 | ibrutinib 0.003 | [1] 0.051 | ralimetinib 0.089 | [2] -0.013 | [3] -0.031 | [4] 0.063 | pinometostat 0.092 | [5] -0.139 | [7] 0.03 | [8] -0.026 | [9] -0.025 | [10] 0.017 | Nexturastat A 0.108 | vemurafenib -0.014 | [11] 0.018 | [12] -0.001 | givinostat 0.031 | barasertib -0.129

HOMER1 (UniProt Q86YM7)
UniProt Q86YM7, sequence (Q86YM7 whole entry, looked up): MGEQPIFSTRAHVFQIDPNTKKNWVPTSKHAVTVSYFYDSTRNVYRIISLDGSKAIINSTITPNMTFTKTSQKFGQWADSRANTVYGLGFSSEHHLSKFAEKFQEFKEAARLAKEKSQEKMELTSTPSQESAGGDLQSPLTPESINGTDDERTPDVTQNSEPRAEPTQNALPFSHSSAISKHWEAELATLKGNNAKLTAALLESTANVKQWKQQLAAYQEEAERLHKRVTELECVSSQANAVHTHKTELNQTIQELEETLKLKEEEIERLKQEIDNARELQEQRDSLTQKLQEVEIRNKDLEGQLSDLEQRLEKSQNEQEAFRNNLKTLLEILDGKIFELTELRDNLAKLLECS
active: pinometostat -0.225
inactive: IRAK-1-4 Inhibitor I 0.104 | ibrutinib 0.009 | [1] -0.043 | ralimetinib 0.004 | [2] 0.03 | [3] 0.034 | [4] -0.088 | [5] 0.038 | [6] 0.093 | [7] -0.049 | [8] -0.059 | [9] -0.009 | [10] 0.125 | Nexturastat A -0.138 | vemurafenib -0.021 | [11] 0.071 | [12] 0.085 | givinostat 0.007 | barasertib 0.036

GOLPH3 (UniProt Q9H4A6)
active: [3] 0.31
inactive: IRAK-1-4 Inhibitor I 0.033 | ibrutinib -0.035 | [1] -0.023 | ralimetinib -0.005 | [2] -0.031 | [4] -0.005 | pinometostat -0.013 | [5] 0 | [6] -0.028 | [7] 0.074 | [8] -0.031 | [9] -0.017 | [10] 0.022 | Nexturastat A -0.017 | vemurafenib 0.015 | [11] 0.058 | [12] -0.011 | givinostat -0.007 | barasertib 0.023

ICMT (UniProt O60725)
UniProt O60725, sequence (O60725 whole entry, looked up): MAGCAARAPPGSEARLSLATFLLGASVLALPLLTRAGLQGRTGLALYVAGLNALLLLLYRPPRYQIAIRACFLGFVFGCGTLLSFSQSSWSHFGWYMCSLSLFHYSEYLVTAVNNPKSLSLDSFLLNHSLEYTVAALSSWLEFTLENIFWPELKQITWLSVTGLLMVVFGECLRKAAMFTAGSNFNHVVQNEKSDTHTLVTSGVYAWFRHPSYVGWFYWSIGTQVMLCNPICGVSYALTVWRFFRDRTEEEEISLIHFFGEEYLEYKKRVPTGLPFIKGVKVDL
active: [3] -0.472
inactive: IRAK-1-4 Inhibitor I 0.039 | ibrutinib 0.182 | [1] 0.248 | ralimetinib 0.163 | [2] -0.032 | [4] -0.051 | pinometostat -0.02 | [5] -0.171 | [6] 0.147 | [7] -0.048 | [8] -0.085 | [9] -0.079 | [10] 0.072 | Nexturastat A -0.204 | vemurafenib 0 | [11] -0.103 | [12] 0.064 | givinostat -0.037 | barasertib 0.022

HTATIP2 isoform 3 (UniProt Q9BUP3)
UniProt Q9BUP3, sequence (Q9BUP3 whole entry, looked up): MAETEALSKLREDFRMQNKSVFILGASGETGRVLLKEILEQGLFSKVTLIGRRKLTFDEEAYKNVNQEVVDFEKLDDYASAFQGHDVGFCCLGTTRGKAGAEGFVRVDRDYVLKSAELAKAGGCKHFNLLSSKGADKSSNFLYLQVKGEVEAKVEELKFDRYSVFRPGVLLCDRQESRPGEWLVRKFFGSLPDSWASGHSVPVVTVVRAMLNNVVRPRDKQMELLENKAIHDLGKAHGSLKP
active: [2] 0.651
inactive: IRAK-1-4 Inhibitor I 0.007 | ibrutinib 0.003 | [1] -0.034 | ralimetinib 0.077 | [3] -0.182 | [4] -0.021 | pinometostat 0.006 | [5] -0.017 | [6] 0.025 | [7] 0.065 | [8] -0.093 | [9] 0.011 | [10] -0.007 | Nexturastat A -0.14 | vemurafenib 0.057 | [11] 0.039 | [12] 0.059 | givinostat 0.012 | barasertib 0.041

GATA1 (UniProt P15976)
inactive: IRAK-1-4 Inhibitor I 0.038 | ibrutinib 0.015 | [1] 0.051 | ralimetinib 0.041 | [2] 0.027 | [3] 0.047 | [4] 0.088 | pinometostat 0.027 | [5] 0.081 | [7] -0.05 | [8] 0.02 | [9] -0.085 | [10] -0.029 | Nexturastat A -0.104 | vemurafenib -0.06 | [11] -0.035 | [12] -0.003 | givinostat -0.047 | barasertib -0.034
active: [6] -0.368

GNAI3 (UniProt P08754)
inactive: IRAK-1-4 Inhibitor I -0.007 | ibrutinib 0.083 | [1] 0.027 | ralimetinib 0.066 | [2] 0.083 | [3] 0.006 | [4] -0.03 | pinometostat 0.024 | [5] 0.02 | [6] 0.038 | [7] 0.125 | [8] -0.012 | [9] -0.07 | [10] -0.021 | Nexturastat A 0.072 | vemurafenib 0.037 | [11] -0.025 | [12] 0.069 | barasertib 0
active: givinostat -0.263

HK2 (UniProt P52789)
UniProt P52789, sequence (P52789 whole entry, looked up): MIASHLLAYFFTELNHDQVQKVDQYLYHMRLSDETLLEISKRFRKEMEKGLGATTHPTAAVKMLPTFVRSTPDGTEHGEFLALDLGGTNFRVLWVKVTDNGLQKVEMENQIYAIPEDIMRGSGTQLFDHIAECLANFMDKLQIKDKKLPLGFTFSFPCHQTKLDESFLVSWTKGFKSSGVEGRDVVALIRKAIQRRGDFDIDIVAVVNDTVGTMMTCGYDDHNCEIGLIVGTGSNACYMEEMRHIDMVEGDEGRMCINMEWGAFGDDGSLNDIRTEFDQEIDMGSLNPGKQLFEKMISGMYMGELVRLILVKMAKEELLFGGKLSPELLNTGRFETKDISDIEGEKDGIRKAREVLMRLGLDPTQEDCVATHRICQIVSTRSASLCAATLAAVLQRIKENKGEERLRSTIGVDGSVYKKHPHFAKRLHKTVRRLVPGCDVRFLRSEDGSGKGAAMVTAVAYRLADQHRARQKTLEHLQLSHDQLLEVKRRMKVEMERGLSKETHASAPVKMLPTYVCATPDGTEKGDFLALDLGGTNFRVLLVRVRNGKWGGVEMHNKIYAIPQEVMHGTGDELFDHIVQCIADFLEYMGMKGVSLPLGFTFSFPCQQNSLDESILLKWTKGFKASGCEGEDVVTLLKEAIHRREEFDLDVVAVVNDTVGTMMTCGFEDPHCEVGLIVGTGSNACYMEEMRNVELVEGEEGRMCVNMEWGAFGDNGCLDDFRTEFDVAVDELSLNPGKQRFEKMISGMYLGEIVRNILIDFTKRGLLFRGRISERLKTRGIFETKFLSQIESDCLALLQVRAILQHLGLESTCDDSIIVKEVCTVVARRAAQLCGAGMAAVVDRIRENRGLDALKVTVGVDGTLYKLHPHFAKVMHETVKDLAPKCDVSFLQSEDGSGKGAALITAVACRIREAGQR
inactive: IRAK-1-4 Inhibitor I -0.007 | ibrutinib -0.01 | [1] -0.096 | ralimetinib -0.037 | [2] -0.046 | [3] 0.096 | [4] -0.022 | pinometostat -0.001 | [5] 0.063 | [6] 0.034 | [8] -0.028 | [9] 0 | [10] 0.019 | Nexturastat A 0.017 | vemurafenib 0.003 | [11] 0.027 | [12] -0.041 | givinostat -0.016 | barasertib 0.051
active: [7] -0.257

HADHA (UniProt P40939)
inactive: IRAK-1-4 Inhibitor I -0.001 | ibrutinib 0.175 | [1] -0.358 | ralimetinib 0.058 | [2] -0.132 | [3] 0.43 | [4] -0.116 | pinometostat -0.064 | [5] -0.125 | [6] 0.054 | [7] 0.307 | [8] -0.203 | [9] 0 | [10] -0.022 | Nexturastat A -0.1 | vemurafenib -0.017 | [11] -0.006 | [12] 0.1 | givinostat 0.044 | barasertib -0.013

HIKESHI (UniProt Q53FT3)
UniProt Q53FT3, sequence (Q53FT3 whole entry, looked up): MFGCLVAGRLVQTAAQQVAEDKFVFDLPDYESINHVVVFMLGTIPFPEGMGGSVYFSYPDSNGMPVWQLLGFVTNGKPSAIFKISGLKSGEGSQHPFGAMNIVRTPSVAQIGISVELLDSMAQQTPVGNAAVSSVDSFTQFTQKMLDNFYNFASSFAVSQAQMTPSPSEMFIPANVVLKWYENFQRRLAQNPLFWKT
inactive: IRAK-1-4 Inhibitor I 0.013 | ibrutinib -0.041 | [1] 0.023 | [2] -0.045 | [3] -0.007 | [4] -0.194 | pinometostat 0.062 | [5] -0.043 | [6] 0.061 | [7] -0.138 | [8] -0.051 | [9] 0.003 | [10] -0.011 | Nexturastat A -0.037 | vemurafenib 0.027 | [11] 0.003 | [12] -0.033 | givinostat -0.008 | barasertib 0.011
active: ralimetinib -0.305

GEMIN5 (UniProt Q8TEQ6)
UniProt Q8TEQ6, sequence (Q8TEQ6 whole entry, looked up): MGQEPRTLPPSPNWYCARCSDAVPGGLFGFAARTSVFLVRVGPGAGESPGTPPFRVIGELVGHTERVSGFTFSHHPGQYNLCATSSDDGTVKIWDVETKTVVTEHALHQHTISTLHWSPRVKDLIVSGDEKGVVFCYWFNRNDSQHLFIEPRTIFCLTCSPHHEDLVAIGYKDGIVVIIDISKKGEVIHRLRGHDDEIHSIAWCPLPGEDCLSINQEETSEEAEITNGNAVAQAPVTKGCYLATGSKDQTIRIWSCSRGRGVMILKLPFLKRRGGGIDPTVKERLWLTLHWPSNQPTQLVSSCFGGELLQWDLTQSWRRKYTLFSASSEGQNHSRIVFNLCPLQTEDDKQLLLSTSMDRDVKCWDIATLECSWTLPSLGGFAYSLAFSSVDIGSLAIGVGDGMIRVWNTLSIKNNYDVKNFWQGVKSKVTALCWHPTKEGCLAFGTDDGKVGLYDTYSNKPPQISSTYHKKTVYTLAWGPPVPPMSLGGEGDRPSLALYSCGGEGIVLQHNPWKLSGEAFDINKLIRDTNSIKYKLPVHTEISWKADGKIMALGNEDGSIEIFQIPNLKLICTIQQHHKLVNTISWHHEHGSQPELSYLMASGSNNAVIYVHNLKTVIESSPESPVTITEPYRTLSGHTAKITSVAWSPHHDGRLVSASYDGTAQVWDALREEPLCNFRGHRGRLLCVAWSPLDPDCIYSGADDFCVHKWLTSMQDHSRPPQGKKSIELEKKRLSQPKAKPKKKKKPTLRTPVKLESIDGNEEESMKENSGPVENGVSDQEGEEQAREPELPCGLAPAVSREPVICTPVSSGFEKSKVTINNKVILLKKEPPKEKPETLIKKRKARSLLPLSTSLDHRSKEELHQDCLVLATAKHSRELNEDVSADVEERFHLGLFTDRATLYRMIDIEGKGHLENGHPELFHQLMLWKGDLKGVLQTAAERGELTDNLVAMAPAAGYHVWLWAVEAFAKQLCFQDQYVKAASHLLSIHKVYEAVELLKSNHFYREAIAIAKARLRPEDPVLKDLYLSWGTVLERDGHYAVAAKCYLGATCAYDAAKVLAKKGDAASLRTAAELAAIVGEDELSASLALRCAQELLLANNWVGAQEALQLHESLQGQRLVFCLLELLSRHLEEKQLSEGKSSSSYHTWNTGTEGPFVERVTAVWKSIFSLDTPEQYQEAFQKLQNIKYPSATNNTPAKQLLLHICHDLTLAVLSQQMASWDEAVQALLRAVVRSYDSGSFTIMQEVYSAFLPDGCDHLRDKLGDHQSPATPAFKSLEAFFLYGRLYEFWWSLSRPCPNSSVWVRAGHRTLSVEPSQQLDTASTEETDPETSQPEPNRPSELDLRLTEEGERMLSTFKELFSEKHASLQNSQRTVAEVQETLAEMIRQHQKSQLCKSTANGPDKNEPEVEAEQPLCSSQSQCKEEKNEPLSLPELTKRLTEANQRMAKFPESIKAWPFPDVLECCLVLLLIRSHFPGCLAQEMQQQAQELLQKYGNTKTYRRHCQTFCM
inactive: IRAK-1-4 Inhibitor I -0.037 | ibrutinib -0.014 | [1] -0.155 | ralimetinib 0.034 | [2] -0.049 | [4] 0.033 | pinometostat 0.043 | [5] 0.004 | [7] 0.035 | [8] -0.038 | [9] 0.009 | [10] -0.013 | Nexturastat A -0.004 | vemurafenib 0.015 | [11] 0.093 | [12] 0.018 | givinostat -0.1 | barasertib 0.019
active: [3] -0.422 | [6] -0.28

GATD1 (UniProt Q8NB37)
UniProt Q8NB37, sequence (Q8NB37 whole entry, looked up): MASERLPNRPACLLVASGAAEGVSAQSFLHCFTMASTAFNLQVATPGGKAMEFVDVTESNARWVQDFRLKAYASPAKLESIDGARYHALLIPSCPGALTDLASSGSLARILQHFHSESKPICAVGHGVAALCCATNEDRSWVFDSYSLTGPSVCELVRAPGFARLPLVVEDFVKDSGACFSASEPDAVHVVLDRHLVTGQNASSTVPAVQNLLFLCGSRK
inactive: IRAK-1-4 Inhibitor I -0.069 | ibrutinib 0.106 | [1] -0.099 | ralimetinib -0.026 | [2] 0.01 | [3] 0.026 | [4] 0.104 | pinometostat 0.141 | [5] 0.032 | [6] 0 | [7] 0.054 | [8] -0.041 | [9] -0.023 | [10] -0.108 | Nexturastat A 0.067 | vemurafenib -0.047 | [11] -0.06 | [12] 0.021 | givinostat 0.013 | barasertib 0.024

GAGE12F (UniProt P0CL80)
UniProt P0CL80, sequence (P0CL80 whole entry, looked up): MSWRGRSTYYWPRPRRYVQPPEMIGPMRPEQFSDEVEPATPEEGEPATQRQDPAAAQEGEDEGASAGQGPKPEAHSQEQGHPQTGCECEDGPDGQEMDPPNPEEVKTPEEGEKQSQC
inactive: IRAK-1-4 Inhibitor I 0.045 | ibrutinib 0.025 | [1] 0.037 | ralimetinib -0.038 | [2] 0.02 | [3] 0.015 | [4] 0.019 | pinometostat -0.06 | [5] 0.004 | [6] 0.128 | [7] -0.005 | [8] -0.035 | [9] 0.006 | [10] 0.061 | Nexturastat A 0.036 | vemurafenib 0.019 | [11] -0.018 | [12] -0.031 | givinostat -0.076 | barasertib 0.01
